The source made the active and inactive calls.
Legend:
[1] = E. coli DRC41 culture turbidity changes, primary screen, E. coli filamentation inducer project, strain DRC41, OD650, 48 h (AID 1152);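 note: E. coli MC1000 strain DRC41 lacking acrAB efflux pump and sulA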; details: E. coli DRC41 (acrAB sulA), higher = more signal, called active from +8 up or from −8 down
[2] = small-molecule binders of probe aLefty1, primary screen, biochemical, small-molecule microarray, 635/667 nm fluorescence (AID 1153); details: higher = more signal;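 note: score merges spot fluorescence with signal-to-noise ratio from the scanned slide images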
[3] = PSAC antagonists in infected red cells, primary screen, cell-based, P. falciparum Indochina, OD700, 1 h (AID 1154); details: P. falciparum Indochina infected RBC osmotic lysis, higher = more signal, called active from +8 up or from −8 down
[4] = PSAC antagonists in infected red cells, primary screen, cell-based, P. falciparum Indochina, OD700, 2 h (AID 1155);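 note: lysis reports solute entry through the parasite surface anion channel PSAC; channel blockers reduce lysis of infected cells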; details: P. falciparum Indochina infected erythrocytes, osmotic lysis OD700; higher = more signal, called active from +8 up or from −8 down
[5] = osmotic lysis modulators in infected erythrocytes, primary screen, PSAC antagonist project, cell-based, P. falciparum Indochina, OD700, 3 h (AID 1156); details: higher = more signal, called active from +8 up or from −8 down
[6] = PSAC antagonists in infected red cells, primary screen, cell-based, P. falciparum Indochina, OD700, 18 h (AID 1157); details: P. falciparum Indochina infected erythrocytes, osmotic lysis OD700, 18 h; higher = more signal, called active from +8 up or from −8 down
[7] = modulators of S6 phosphorylation in cells, primary screen, cell-based, A549, cytoblot, luminescence, serum-stimulated (AID 1158); details: A549 phospho-S6 cytoblot, 5 h, higher = more signal;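 note: serum-stimulated A549 lung adenocarcinoma cells; signal is phosphorylated S6 detected by cytoblot immunostaining with HRP secondary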
[8] = target: NADPH oxidase 2 (Homo sapiens) (UniProt P04839); test: NOX2-dependent H2O2 signal modulators, primary screen, NOX inhibitor project, cell-based, HEK293-NOX2, PMA-stimulated, Amplex Red fluorescence (AID 1159); details: 45 min, higher = more signal, called active from +8 up or from −8 down; note: test concentration not given here
[9] = target: NADPH oxidase 4 (Homo sapiens) (UniProt Q9NPH5); test: NOX4-dependent H2O2 signal modulators, primary screen, NOX inhibitor project, cell-based, HEK293-NOX4, tetracycline-induced, Amplex Red fluorescence (AID 1160); details: 45 min, higher = more signal, called active from +8 up or from −8 down
[10] = target: NADPH oxidase 5 (Homo sapiens) (UniProt Q96PH1); test: NOX5-dependent H2O2 signal modulators, primary screen, NOX inhibitor project, cell-based, HEK293-NOX5, Amplex Red fluorescence (AID 1161); details: HEK293-NOX5, ionomycin, 45 min, higher = more signal
NADPH oxidase 5 (Homo sapiens), sequence (Q96PH1 whole entry, looked up): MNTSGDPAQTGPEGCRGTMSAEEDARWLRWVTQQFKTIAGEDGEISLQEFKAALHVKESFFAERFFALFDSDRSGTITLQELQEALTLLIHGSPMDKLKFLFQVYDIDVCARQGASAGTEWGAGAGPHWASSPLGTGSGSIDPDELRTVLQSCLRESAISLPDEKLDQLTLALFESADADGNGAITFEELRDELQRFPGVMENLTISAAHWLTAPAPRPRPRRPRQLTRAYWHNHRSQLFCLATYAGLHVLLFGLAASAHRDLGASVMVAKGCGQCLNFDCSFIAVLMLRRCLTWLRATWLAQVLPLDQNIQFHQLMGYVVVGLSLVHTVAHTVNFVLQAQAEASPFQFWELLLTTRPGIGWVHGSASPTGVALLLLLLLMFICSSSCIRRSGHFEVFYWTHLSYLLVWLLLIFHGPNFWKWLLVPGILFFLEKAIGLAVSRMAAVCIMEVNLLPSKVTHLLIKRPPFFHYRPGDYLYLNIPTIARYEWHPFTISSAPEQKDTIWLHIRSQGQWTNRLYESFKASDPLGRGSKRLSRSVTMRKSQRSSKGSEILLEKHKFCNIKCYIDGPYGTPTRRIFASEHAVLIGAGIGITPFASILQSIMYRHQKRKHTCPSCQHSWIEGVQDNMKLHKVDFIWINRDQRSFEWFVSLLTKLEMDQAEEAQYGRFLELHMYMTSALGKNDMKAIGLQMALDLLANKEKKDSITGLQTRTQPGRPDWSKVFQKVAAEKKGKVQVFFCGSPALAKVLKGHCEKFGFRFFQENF

NADPH oxidase 2 (Homo sapiens), sequence (P04839 whole entry, looked up): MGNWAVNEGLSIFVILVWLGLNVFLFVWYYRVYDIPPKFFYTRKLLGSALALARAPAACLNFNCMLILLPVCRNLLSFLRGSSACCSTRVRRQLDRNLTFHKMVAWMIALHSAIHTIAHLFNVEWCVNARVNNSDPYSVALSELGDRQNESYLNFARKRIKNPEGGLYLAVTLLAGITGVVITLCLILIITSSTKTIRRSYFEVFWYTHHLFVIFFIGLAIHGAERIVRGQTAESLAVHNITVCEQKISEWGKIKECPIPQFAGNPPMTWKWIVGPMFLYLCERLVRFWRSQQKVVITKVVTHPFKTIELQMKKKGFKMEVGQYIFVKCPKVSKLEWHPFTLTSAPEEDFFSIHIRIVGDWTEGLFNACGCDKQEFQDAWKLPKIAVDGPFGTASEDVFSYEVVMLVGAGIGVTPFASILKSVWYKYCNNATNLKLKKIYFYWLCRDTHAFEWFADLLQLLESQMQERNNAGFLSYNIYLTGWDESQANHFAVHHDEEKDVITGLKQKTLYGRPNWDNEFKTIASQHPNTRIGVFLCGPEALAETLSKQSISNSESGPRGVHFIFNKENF
NADPH oxidase 4 (Homo sapiens), sequence (Q9NPH5 whole entry, looked up): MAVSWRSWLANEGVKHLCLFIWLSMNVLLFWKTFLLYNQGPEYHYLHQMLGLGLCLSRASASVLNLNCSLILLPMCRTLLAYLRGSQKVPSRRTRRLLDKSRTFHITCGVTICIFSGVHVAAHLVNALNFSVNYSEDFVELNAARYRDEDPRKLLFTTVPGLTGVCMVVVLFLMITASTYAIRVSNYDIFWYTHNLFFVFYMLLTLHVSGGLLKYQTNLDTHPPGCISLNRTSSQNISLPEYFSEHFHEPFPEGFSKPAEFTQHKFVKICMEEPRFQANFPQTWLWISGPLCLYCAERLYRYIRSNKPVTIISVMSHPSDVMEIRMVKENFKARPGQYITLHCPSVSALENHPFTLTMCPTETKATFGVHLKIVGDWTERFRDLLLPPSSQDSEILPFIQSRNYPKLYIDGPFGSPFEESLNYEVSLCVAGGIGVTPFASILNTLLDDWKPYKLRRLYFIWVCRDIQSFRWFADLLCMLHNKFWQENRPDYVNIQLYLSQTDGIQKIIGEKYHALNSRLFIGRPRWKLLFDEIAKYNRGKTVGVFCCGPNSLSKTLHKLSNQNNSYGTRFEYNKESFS

Structure (SMILES) | z-score [1] | composite z-score [2] | z-score [3] | z-score [4] | z-score [5] | z-score [6] | z-score [7] | z-score [8] | z-score [9] | z-score [10]
NC(=O)N1C(=O)C2C(C1=O)C1C=C(CCCO)C2C(C2CC2)N1Cc1cc2c(cc1Br)OCO2 (stereo not given) | -0.766 (inactive) | 0.19 | 4.92 (inactive) | 0.494 (inactive) | -0.23 (inactive) | 0.357 (inactive) | 0.415 | 0.334 (inactive) | -0.381 (inactive) | -0.344
CCOC(=O)C1=CC[C@H]2C(=O)N(c3ccccc3)C(=O)[C@@H]12 | -1.58 (inactive) | 0.0027 | 0.399 (inactive) | 0.772 (inactive) | 0.692 (inactive) | 0.339 (inactive) | -0.743 | -0.234 (inactive) | -2.03 (inactive) | -2.36
CS(=O)(=O)CCOC(=O)C1=CC(CCCO)=CC(c2ccc(CN3CCCC3)cc2)N(Cc2cccc(OC(F)(F)F)c2)C=C1C(=O)OCCS(C)(=O)=O (stereo not given) | -0.804 (inactive) | 0.879 | 1.55 (inactive) | 0.942 (inactive) | 0.128 (inactive) | 0.577 (inactive) | 0.219 | -0.302 (inactive) | -0.764 (inactive) | -0.504
O=C(CS)NCCCCCNC(=O)[C@H]1C[C@H]2C(=O)NCC(=O)N2[C@H]1c1ccc(O)cc1 | 1.43 (inactive) | -0.479 | 0.279 (inactive) | -0.723 (inactive) | -0.813 (inactive) | -2.32 (inactive) | -0.0935 | -0.297 (inactive) | 0.243 (inactive) | 1.16
CC(C)[Si](C#CCCCC#N)(O[C@H](c1ccccc1)c1cn(Cc2cccc(Cl)c2)nn1)C(C)C | 1.65 (inactive) | 0.0496 | 0.614 (inactive) | 1.24 (inactive) | -0.187 (inactive) | 1.04 (inactive) | 0.573 | -6.2 (inactive) | 0.194 (inactive) | 0.528
C[N+](C)(C)CCCC[C@@H]1NC(=O)[C@@H]2C[C@H](C(=O)NCCCCCCNC(=O)CS)[C@H](c3ccc(O)cc3)N2C1=O | -0.432 (inactive) | -0.101 | 2.2 (inactive) | 0.244 (inactive) | -3.26 (inactive) | -0.114 (inactive) | -0.489 | 0.614 (inactive) | 0.449 (inactive) | 0.0101
COc1ccc(C(=O)Nc2cccc(CN3C(=O)[C@]4(O[C@H](CCn5cc(CCO)nn5)[C@@H]([Si](C)(C)c5ccc(OC)cc5)[C@@H]4C)c4ccccc43)c2)cc1 | -0.856 (inactive) | -0.0061 | 6.78 (inactive) | 2.29 (inactive) | 0.155 (inactive) | 1.7 (inactive) | -0.815 | -1.91 (inactive) | -0.0331 (inactive) | 2.87
O=C1NC(=O)C2C1C=CC(C(O)c1ccc(I)cc1)N2Nc1ccccn1 (stereo not given) | -1.29 (inactive) | 0.0701 | 1.41 (inactive) | 0.698 (inactive) | 0.0388 (inactive) | 0.729 (inactive) | -0.779 | -1.16 (inactive) | -2.82 (inactive) | -2.2
COc1ccc(C(=O)Nc2ccc(CN3C(=O)[C@]4(O[C@H](CC(=O)N5CCC[C@H]5CO)[C@@H]([Si](C)(C)c5ccc(OC)cc5)[C@@H]4C)c4ccccc43)cc2)cc1 | -0.951 (inactive) | 0.385 | 7.69 (inactive) | 1.45 (inactive) | -0.749 (inactive) | 0.598 (inactive) | 0.424 | 2.62 (inactive) | 1.45 (inactive) | 4.87
NC(=O)NCC#Cc1ccc2c(c1)[C@]1(C(=O)N2)[C@H](C(=O)O)[C@H]2C(=O)O[C@H](c3ccccc3)[C@H](c3ccccc3)N2[C@@H]1c1ccc(O)cc1 | -1.29 (inactive) | 0.642 | 0.141 (inactive) | 0.0468 (inactive) | -0.357 (inactive) | 0.27 (inactive) | -0.603 | 1.17 (inactive) | -0.399 (inactive) | -0.349
O=C1OCCC=C[C@H]2OC34C=CCN(c5ccc(Cl)cc5)C(=O)[C@H]3N(CCCO)C(=O)[C@@H]4C12 (stereo not given in full) | 0.565 (inactive) | -0.221 | 0.991 (inactive) | -0.131 (inactive) | 0.319 (inactive) | -0.652 (inactive) | 1.61 | 0.736 (inactive) | -0.818 (inactive) | 0.215
COCCOC(=O)N1C(=O)[C@@]2(c3cc(C#Cc4ccc(OC)cc4)ccc31)[C@H](c1ccc(O)cc1)N1[C@H](c3ccccc3)[C@H](c3ccccc3)OC(=O)[C@H]1[C@@H]2C(=O)Nc1nc2ccccc2s1 | -1.12 (inactive) | 0.269 | 1.41 (inactive) | 0.616 (inactive) | -1.14 (inactive) | 1.01 (inactive) | 0.263 | 1.95 (inactive) | 0.183 (inactive) | -0.164
COc1cc2c(cc1O)C(c1cccs1)N(Cc1ccc([N+](=O)[O-])o1)CC2 (stereo not given) | 1.9 (inactive) | 0.0161 | 25.1 (active) | 7.24 (inactive) | -0.39 (inactive) | -0.628 (inactive) | 1.23 | -4.4 (inactive) | -2.58 (inactive) | -2.92
Cc1ccc(/C=C/C=O)cc1 | 1.24 (inactive) | -0.22 | 0.248 (inactive) | 0.0672 (inactive) | -0.0637 (inactive) | 0.0324 (inactive) | -0.139 | -0.225 (inactive) | -0.104 (inactive) | 1.17
